MITF primary – MITF inhibitors, primary screen, biochemical, AlphaScreen, human; Microphthalmia-associated transcription factor (Homo sapiens), O75030; AlphaScreen MITF homodimerization, bead proximity signal; inhibition, % at 2.6 µM; 0.91% of 650,000 active; in the data active = inhibition above about 50%;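 also: 0% = vehicle wells with protein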
TEAD-YAP inh – TEAD-YAP interaction inhibition, primary screen, TEAD-YAP interaction inhibitor project, luminescence, HEK-TIYL cells. TEAD-Gal4/YAP UAS-luciferase luminescence. inhibition, % at 9.12 µM. 1.4% of 640,000 active. AID 1259422, 2018; in the data active = inhibition above about 32%;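 also: 0% = median of test compound wells and 100% = reference inhibitor wells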
GPR151 ag – activators of human GPR151, primary screen, cell-based, PathHunter beta-arrestin, luminescence. G-protein coupled receptor 151 (Homo sapiens), Q8TDV0. PathHunter beta-arrestin GPR151 cells. activation, % at 11.2 µM. 1% of 650,000 active. AID 1508602, 2020; in the data active = activation above about 4.9%;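 also: 0% = median of compound wells and 100% = cells with positive control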
Target sequence (Q8TDV0 whole entry, looked up): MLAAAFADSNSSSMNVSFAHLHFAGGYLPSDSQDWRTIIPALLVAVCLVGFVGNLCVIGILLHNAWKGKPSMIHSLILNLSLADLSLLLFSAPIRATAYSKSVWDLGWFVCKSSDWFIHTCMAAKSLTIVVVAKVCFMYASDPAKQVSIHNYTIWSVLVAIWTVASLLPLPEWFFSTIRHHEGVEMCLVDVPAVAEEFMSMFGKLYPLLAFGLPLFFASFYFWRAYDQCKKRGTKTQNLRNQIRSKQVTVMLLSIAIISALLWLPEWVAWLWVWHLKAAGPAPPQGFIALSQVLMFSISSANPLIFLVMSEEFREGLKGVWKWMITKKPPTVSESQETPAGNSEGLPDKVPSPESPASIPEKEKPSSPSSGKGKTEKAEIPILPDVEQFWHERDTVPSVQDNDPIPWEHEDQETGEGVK
FBW7 activator – FBW7 E3 ligase activators, primary screen, biochemical, AlphaScreen, human; 0.13% of 650,000 active; AlphaScreen FBW7–phospho-cyclin E peptide binding, activator screen; F-box/WD repeat-containing protein 7 (Homo sapiens), Q969H0; normalized activity (activation), % at 26.1 µM; in the data active = normalized activity above about 1.9%;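 also: purified mutant Fbw7 with reduced substrate affinity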
An asterisk follows results filed as active. A selection: hits, their analogues and other compounds. The true share with any hit is near 3.5%.

SMILES	MITF primary	TEAD-YAP inh	GPR151 ag	FBW7 activator
O=C(CCc1ccccc1)NN1C(=O)C2C3C=CC(C3)C2C1=O (centres undefined)	14	-4	0	1
Oc1ccccc1C(Nc1ncccn1)c1ccc2cccnc2c1O (centres undefined)	28	34*	4	-1
CC(NC(=O)CCl)c1ccc2c(c1)CCCC2 (centres undefined)	-5	18	2	0
Cc1ccc(NC(=O)CSc2nnc(-c3ccncc3)n2CC2CCCO2)cc1Cl (centres undefined)	1	20	0	0
CCC(=O)Nc1sc(C(=O)NC2CCCCC2)c(C)c1C(=O)OC	-16	37*	0	0
CCCCC(=O)Nc1ccccc1-c1nnn(CC(=O)Nc2ccccc2)n1	-5	-3	1	0
O=C(NNC(=O)c1nn(-c2ccc(Cl)cc2)cc1O)c1ccccc1F	28	15	1	0
COc1cccc(/C=N/NC(=O)C(=O)N/N=C/c2cccc(OC)c2O)c1O	-205	13	0	-1
COc1ccc(N2C(=O)c3ccccc3NC2c2cccc(F)c2)cc1 (centres undefined)	-13	-14	2	0
CC(=O)Nc1ccc(NC(=O)c2ccc3nc(Nc4ccc(-n5ccnc5)cc4)sc3c2)cc1	4	-3	-2	0
CCOc1ccc(/C=C2\SC(=S)N(CCOC)C2=O)c(OCC)c1	11	0	1	0
O=C(Nc1ccccc1C(F)(F)F)c1ccc(CN2CCN(c3ccccc3)CC2)cc1	1	47*	-1	0
CC1CCN(CCCNC(=O)CCn2nc(-c3ccccc3)ccc2=O)CC1	4	2	1	0
CC(=O)Nc1nc2ccc(NC(=O)c3c([N+](=O)[O-])cnn3C)cc2s1	7	53*	-1	0
O=[N+]([O-])c1cc([N+](=O)[O-])c2cccnc2c1Oc1ccccc1O	68*	-27	-1	-1
COc1ccc(-c2nc(NCCOc3ccccc3)c3ncn(CCN4CCCC4=O)c3n2)cc1	11	34*	-1	0
CCOC(=O)c1cnn(-c2ccccc2Cl)c1CNC1CCN(C(=O)OCC)CC1	0	-2	-1	0
O=C(Nc1ccc(CN2CCOCC2)cc1)c1cccnc1Cl	2	2	-1	0
COc1ccc(CNc2nccn3c(-c4cccc5ccccc45)cnc23)cc1	4	-8	1	2.2*
CC(=O)Nc1cc2ccccc2oc1=O	26	-2	-1	0
N/C(=N\OC(=O)/C=C/c1ccccc1)c1cccnc1	13	-52	-1	0
COc1cc(C(=O)N2c3ccccc3-c3c(ssc3=S)C2(C)C)cc(OC)c1OC	31	61*	2	0
COc1ccc(NC(=S)NNc2ccc(C(=O)O)cc2)cc1	2	40*	-1	0
CCOc1ccc(CN2CCOc3ccc(CN4CCN(C(C)=O)CC4)cc3C2)cc1	-4	37*	1	0
Cc1cc(OCCCNCCO)ccc1C(C)C	32	64*	-1	0
SMILES	MITF primary	TEAD-YAP inh	GPR151 ag	FBW7 activator
O=C1C(=O)c2ncccc2-c2cccnc21	57*	75*	0	-2
NC(=O)c1cccc2c1NC(C(=O)O)C1CC=CC21 (centres undefined)	57*	0	0	-2
CCOC(=O)c1sc(NC(=O)CSc2nnc(CNC(=O)Cc3ccccc3)n2-c2ccccc2OC)c(C(=O)OCC)c1C	1	3	-2	0
CCn1c(SCC(=O)Nc2nccs2)nnc1-c1ccc(Cl)cc1	7	12	-1	0
c1ccc2c(c1)CCN(c1nc(NC3CC3)c3ncn(-c4ccsc4)c3n1)C2	-1	25	2	0
O=C(CN1C(=O)C2(SCC(=O)N2c2ccc(F)cc2)c2ccccc21)NCCc1ccccc1 (centres undefined)	-1	12	1	0
COc1ccc(OC)c(-n2cnc3cc(C(=O)NCc4ccccc4Cl)ccc32)c1	2	0	-1	0
Cc1ccc(C)c(S(=O)(=O)Nc2ccc(I)cc2)c1	5	47*	0	0
COc1cc(OC)cc(C2=NC3(CCC(C)CC3)NC2=O)c1 (centres undefined)	-23	4	-1	4.2*
CCOC(=O)COc1ccc2c(=O)c(-c3ccc(OC)cc3)c(C)oc2c1	-5	3	3	0
Clc1ccc(C2=CC(c3cccc4ccccc34)n3nnnc3N2)cc1 (centres undefined)	-4	3	-1	0
COc1cc(/C=C2\C(=O)ON=C2C)ccc1OCCc1ccccc1	43	38*	-6	0
CC(C)n1c(SCc2ccccc2Cl)nc2c1c(=O)[nH]c(=O)n2C	4	43*	1	0
COc1cccc(C2=CC(c3cc(OC)c(OC)c(OC)c3)n3nnnc3N2)c1 (centres undefined)	7	57*	-1	0
c1cc2c(cc1Nc1nc(N3CCCCC3)nc(N3CCCCC3)n1)OCO2	1	-5	-2	2.2*
CCOC(=O)NC(NC(=O)OCC)c1ccc(F)cc1	4	2	0	0
O=C(CSc1nnc2c(n1)[nH]c1ccccc12)Nc1nccs1	1	-31	0	0
CCOc1cc(/C=C\c2[nH]c(=O)[nH]c(=O)c2[N+](=O)[O-])ccc1OCC(=O)O	-9	-2	-1	-1
Cc1cccc(C)c1NC(=O)C(=O)NCCc1ccccc1	-7	-1	0	0
COc1ccccc1NC(=O)C1CCN(C(=O)Nc2ccc(Cl)cc2)CC1	-11	-6	0	0
COc1ccccc1OCC(=O)NCC(c1ccsc1)N1CCCC1 (centres undefined)	10	2	2	0
CC(=O)N(/N=C1\Sc2ccccc2C1=O)c1ccccc1I	29	76*	-1	0
Cc1ccc2cc3c(nc2c1C)OC(C)C(=O)N(Cc1cccnc1)C3 (centres undefined)	10	34*	-1	0
c1ccc(CN2CCN(c3ncccn3)CC2)nc1	14	-2	-3	1
O=C(c1cccc(Br)c1)c1cn[nH]c1-c1ccccc1O	5	46*	1	0
CCOc1ccc(/C=C/C(=O)Nc2ccccc2F)cc1	-2	91*	-9	0
CCCC(=O)NC(c1ccc(C)cc1)c1ccc2cccnc2c1O (centres undefined)	4	69*	1	-1
COc1cc(/C=C/C(=O)N2CCC=CC2=O)cc(OC)c1OC	-9	78*	-2	0
Cc1cncc2cccc(S(=O)(=O)N3CCCN(C(=O)CN)C[C@@H]3C)c12	16	36*	1	0
O=C1CCCC2=C1C(c1cn[nH]c1-c1ccc(F)cc1)C1=C(CCCC1=O)O2	-8	49*	-1	0

High-throughput results deposited in PubChem BioAssay by The Scripps Research Institute Molecular Screening Center.
